From PubChem BioAssay (Tox21) come the findings set out here.

A short description of experiment [1]: qHTS assay to identify small molecule antagonists of the vitamin D receptor (VDR) signaling pathway - cell viability counter screen (AID 743225). Further: nearly all actives have a fitted effect of over 50% in size. A digest of the protocol:
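VDR-bla HEK 293T cells, 4 h pre-incubation at 37C, then compound plus 1-alpha,25-dihydroxyvitamin D3 (3 nM final) for 16 h. After the beta-lactamase FRET read, CellTiter-Glo was added to the same wells; luminescence after 30 min at room temperature.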

A short description of experiment [2]: qHTS assay to identify small molecule agonists of the NFkB signaling pathway - cell viability counter screen (AID 1159515; calls by dose curve; further: series mostly up to about 61 µM; nearly all actives have a fitted effect of over 55% in size). A digest of the protocol: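 Parallel cytotoxicity counter screen in ME-180 cells carrying an NFkB-response-element beta-lactamase reporter, 2,000 cells/well. Compound exposure lasted 5 hr at 37 C, 5% CO2. Cell viability was quantified by CellTiter-Glo luminescence.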

Experiment [3] is described as follows: qHTS assay to identify small molecule agonists of the endoplasmic reticulum stress response signaling pathway (AID 1159516; active means well fitted activation curve with a large enough effect in the signal ratio in the repeat runs, not every such curve was filed as active; the % refers to the signal ratio). The procedure, abridged:
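Using a HeLa line with an ESRE-driven beta-lactamase gene, agonist activity was measured by FRET substrate fluorescence (460 and 530 nm emission) after cells were treated with compounds for 5 hr at 37 C and 5% CO2.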

Experiment [4] in a line: qHTS assay to identify small molecule agonists of the endoplasmic reticulum stress response signaling pathway - cell viability counter screen (AID 1159517; calls by dose curve;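 further: HeLa cells carrying an ER stress response element beta-lactamase reporter; series mostly up to about 61 µM; nearly all actives have a fitted effect of over 50% in size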). A digest of the protocol:
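After overnight attachment, ESRE-bla HeLa cells were treated with Tox21 library compounds for 5 hr. CellTiter-Glo luminescence, read 30 min post-addition at room temperature, reported viability.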

Experiment [5] addresses Nuclear receptor ROR-gamma (Homo sapiens) (UniProt P51449). Nature of the experiment: qHTS assay to identify small molecule antagonists of the retinoid-related orphan receptor gamma (ROR-gamma) signaling pathway (AID 1159521; further: nearly all actives have a fitted effect of over 50% in size; further: potency means the concentration at half of the fitted maximal effect). A digest of the protocol:
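Tet-on RORγ CHO cells carrying a ROR response element–luciferase reporter were pretreated with compounds for 2 h, then induced with 1 uM (final) doxycycline hyclate for 16 h at 37 C. Antagonism was read as decreased ONE-Glo luminescence.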
Background: In qHTS, concentration-response curves come from the screen itself.

Experiment [6] is described as follows: qHTS assay to identify small molecule agonists of the AP-1 signaling pathway - cell viability counter screen (AID 1159525; calls by dose curve; further: nearly all actives have a fitted effect of over 55% in size). A digest of the protocol: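 Intracellular ATP by Cell Titer Glo luminescence (30 min, RT) in the same ME-180 AP-1-bla wells after the 5 h compound exposure at 37 °C. Normalised to tetra n-octyl ammonium bromide and DMSO controls.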
Experiment [7] in a line: qHTS assay to identify small molecule agonists of the AP-1 signaling pathway (AID 1159526; calls by dose curve).
The target of experiment [8] is Retinoic acid receptor RXR-alpha (Homo sapiens) (UniProt P19793). Nature of the experiment: qHTS assay to identify small molecule agonists of the RXR signaling pathway (AID 1159527; calls by dose curve; further: nearly all actives have a fitted effect of over 35% in size). A digest of the protocol: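 GeneBLAzer RXR-alpha-UAS-bla HEK 293T cells in medium with 2% charcoal-stripped FBS, pre-incubated 5 hr at 37 C, then exposed to compounds 16 hr. Beta-lactamase reporter read by FRET substrate, 2 hr room temperature, 460/530 nm emission.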
Retinoic acid receptor RXR-alpha (Homo sapiens), sequence (P19793 whole entry, looked up): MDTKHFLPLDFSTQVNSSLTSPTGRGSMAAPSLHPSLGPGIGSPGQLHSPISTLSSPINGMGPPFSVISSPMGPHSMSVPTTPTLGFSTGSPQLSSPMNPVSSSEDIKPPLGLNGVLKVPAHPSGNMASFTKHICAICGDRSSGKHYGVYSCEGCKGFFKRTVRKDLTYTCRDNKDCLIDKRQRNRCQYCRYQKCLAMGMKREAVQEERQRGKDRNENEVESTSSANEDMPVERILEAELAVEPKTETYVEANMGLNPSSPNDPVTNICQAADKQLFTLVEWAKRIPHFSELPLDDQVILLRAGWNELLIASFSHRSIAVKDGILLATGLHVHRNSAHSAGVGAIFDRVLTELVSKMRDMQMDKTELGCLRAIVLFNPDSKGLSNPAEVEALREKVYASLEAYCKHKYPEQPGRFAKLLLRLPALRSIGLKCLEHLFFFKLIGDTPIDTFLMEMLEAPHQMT

The nature of experiment [9]: qHTS assay to identify small molecule agonists of the RXR signaling pathway - cell viability counter screen (AID 1159529). Further: nearly all actives have a fitted effect of over 50% in size. Further: potency means the concentration at half of the fitted maximal effect. A digest of the protocol:
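RXR-alpha-UAS-bla HEK 293T cells in medium with 2% charcoal-stripped FBS were preincubated 5 hr, then exposed to compounds for 16 hr at 37 C. Viability was read as CellTiter-Glo luminescence after 30 min at room temperature.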

The nature of experiment [10]: qHTS assay to identify small molecule antagonists of the retinoid acid receptor (RAR) signaling pathway - cell viability counter screen (AID 1159551). Further: nearly all actives have a fitted effect of over 35% in size. The procedure, abridged: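 ATP-based viability, C3RL4 cells, 6 h at 37 C with 1 uM final retinol co-added after compound; luminescence read 30 min post CellTiter-Glo, RT.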
Experiment [11] is described as follows: qHTS assay to identify small molecule antagonists of the estrogen related receptor (ERR) signaling pathway from Tox21 library - cell viability counter screen (AID 1224834). Further: nearly all actives have a fitted effect of over 30% in size. Further: potency means the concentration at half of the fitted maximal effect. The procedure, abridged:
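Compounds in DMSO were pinned onto ERR cells that had been incubated for 6 h, and the plates were held at 37 C for 17.5 h. CellTiter-Fluor reagent was then added and fluorescence was measured after 30 min.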

For experiment [12], the target named is Luciferin 4-monooxygenase (Photinus pyralis) (UniProt P08659). Nature of the experiment: qHTS assay to identify small molecule inhibitors of firefly luciferase (AID 1224835). Further: nearly all actives have a fitted effect of over 25% in size. Further: potency means the concentration at half of the fitted maximal effect. The procedure, abridged:
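Inhibition of purified Photinus luciferase is measured by luminescence. Substrate levels (D-luciferin, ATP) sit at their KM values. Each compound is tested in a concentration series.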

The nature of experiment [13]: qHTS assay to identify small molecule agonists of the vitamin D receptor (VDR) signaling pathway - cell viability counter screen (AID 743224). Further: nearly all actives have a fitted effect of over 50% in size. Further: potency means the concentration at half of the fitted maximal effect. A digest of the protocol: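 Compounds were pin-transferred onto VDR-bla cells plated 4 h earlier; following 16 h incubation at 37C, cell viability was quantified by CellTiter-Glo luminescence after 30 min at room temperature.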

Experiment [14] in a line: qHTS assay to identify small molecule antagonists of the retinoic acid receptor (RAR) signaling pathway (AID 1159552; further: nearly all actives have a fitted effect of over 50% in size; further: potency means the concentration at half of the fitted maximal effect). A digest of the protocol: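 RARE-luc C3RL4 cells; cpds + 1 uM (final) retinol, 6 hr, 37 C/5% CO2; luciferase reagent, 30 min RT, luminescence readout. Inhibitors of retinol-driven signal scored.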
The nature of experiment [15]: qHTS assay to identify small molecule agonists of the retinoic acid receptor (RAR) signaling pathway (AID 1159553). A digest of the protocol:
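Quantitative high-throughput format: the Tox21 10K library was tested on C3RL4 RARE-luciferase cells for 6 hr at 37 C and 5% CO2, with luminescence measured after a 30 min room-temperature reagent step.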

Experiment [16] in a line: qHTS assay to identify small molecule antagonists of the estrogen related receptor (ERR) signaling pathway (AID 1224819). A digest of the protocol: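 ERR reporter cell line (NTP) plated at 2,000 cells/well, settled 6 h at 37C/5% CO2, then exposed to LOPAC compounds for 18 h at 37C. One-Glo luciferase luminescence read after 30 min at room temperature.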
Experiment [17] in a line: qHTS assay to identify small molecule agonists of the estrogen related receptor (ERR) signaling pathway (AID 1224820). A digest of the protocol:
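Luminescence readout (One-Glo, 30 min RT) from NTP-supplied ERR cell line exposed to compounds for 18 h at 37 C. Cells seeded 2,000 per well and pre-incubated 6 h before pin-tool compound transfer.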

For experiment [18], the system named is estrogen-related receptor alpha (ERRalpha) with PGC-1alpha coactivator, human. The experiment in a line: qHTS assay to identify small molecule antagonists of the estrogen related receptor signaling pathway with the pleiotropic PPARgamma coactivator (PGC) (AID 1224821; calls by dose curve). A digest of the protocol: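 PGC/ERR reporter cells; 6 h pre-incubation 37 C/5% CO2; pin-tool compound in DMSO, 18 h 37 C; One-Glo added, 30 min RT; luminescence read. qHTS antagonist mode.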

A short description of experiment [19]: qHTS assay to identify small molecule agonists of the estrogen related receptor signaling pathway with the pleiotropic PPARgamma coactivator (PGC) (AID 1224823). The procedure, abridged:
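Luminescence readout (One-Glo, 30 min RT) from PGC/ERR cell line treated 18 h at 37 C with pin-tool-delivered DMSO compound solutions; cells plated 6 h before dosing. Quantitative HTS format.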

Experiment [20] in a line: qHTS assay to identify small molecule antagonists of the retinoid-related orphan receptor gamma (ROR-gamma) signaling pathway - cell viability counter screen (AID 1159520). Further: nearly all actives have a fitted effect of over 50% in size. Further: potency means the concentration at half of the fitted maximal effect. The procedure, abridged: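 Cytotoxicity was read from cellular ATP (CellTiter-Glo luminescence) after 16 hr at 37 C with 1 uM doxycycline induction. The inducer was added 2 hr after compound transfer to Tet-on ROR gamma CHO cells.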

“And” between values parts separate entries of the source, which are not always exact repeats. Equal entries are not always repeated. Results filed as inconclusive are left out. The source made the active and inactive calls. Unless noted, the call rests on the fitted dose curve; in most records, active means well fitted curve in the direction sought with a large enough effect in the repeat runs; inconclusive means weak or mixed curves; inactive means no such curve, though single readings can be large; an effect the other way counts as inactive or inconclusive.

Luciferin 4-monooxygenase (Photinus pyralis), sequence (P08659 whole entry, looked up): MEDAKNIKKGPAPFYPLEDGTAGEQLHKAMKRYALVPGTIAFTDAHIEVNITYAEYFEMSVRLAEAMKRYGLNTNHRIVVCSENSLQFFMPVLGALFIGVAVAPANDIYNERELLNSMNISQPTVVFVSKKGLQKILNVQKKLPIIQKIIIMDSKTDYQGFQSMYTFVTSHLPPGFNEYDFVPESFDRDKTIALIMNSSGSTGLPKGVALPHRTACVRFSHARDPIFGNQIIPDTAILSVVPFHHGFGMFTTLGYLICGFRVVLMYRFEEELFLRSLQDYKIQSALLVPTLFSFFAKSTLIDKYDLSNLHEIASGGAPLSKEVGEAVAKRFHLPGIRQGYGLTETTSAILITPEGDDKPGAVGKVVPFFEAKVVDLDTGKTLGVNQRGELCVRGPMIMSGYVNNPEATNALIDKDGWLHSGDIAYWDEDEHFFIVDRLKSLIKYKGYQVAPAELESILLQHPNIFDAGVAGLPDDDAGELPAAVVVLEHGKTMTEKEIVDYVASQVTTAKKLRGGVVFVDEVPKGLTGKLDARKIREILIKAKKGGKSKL

As for `CCOc1ccccc1C(N)=O`, the Potency entry in experiment [1], in experiment [2], in experiment [4], in [5], in experiment [6] and in experiment [7] was “inactive” each time. In addition, the Potency result in [8], in experiment [9], in [10], in [11] and in experiment [12] was “inactive” each time. Besides, the result in [3] was inactive.
As to `CCc1ccc(C(c2ccc(CC)cc2)C(Cl)Cl)cc1`, the Potency entry in [13], in experiment [1], in experiment [2], in [4], in [5] and in experiment [6] was “inactive” throughout. Also, the Potency result in experiment [7], in experiment [14], in experiment [15], in experiment [11] and in experiment [12] was “inactive” each time. Moreover, in [3], the outcome was inactive. In addition, the Potency in experiment [9] was 35.2 µM (active).
In the case of `O=C1CC2(CCCC2)CC(=O)N1CCCCN1CCN(c2ncccn2)CC1`, the Potency result in experiment [13], in [1], in experiment [2], in experiment [4], in [6] and in experiment [7] was “inactive” each time. Moreover, the Potency result in experiment [9], in experiment [14], in experiment [15], in experiment [16], in [18] and in [11] was “inactive” throughout. Further, the Potency entry in [12] is “inactive”. Besides, the result in [3], in experiment [17] and in experiment [19] was inactive.
Take `COc1ccc(CCN(C)CCCC(C#N)(c2ccc(OC)c(OC)c2)C(C)C)cc1OC` (stereo not drawn): the Potency result in experiment [2], in experiment [4], in [20], in experiment [5], in experiment [6] and in experiment [10] was “inactive” throughout. Further, the Potency in [11] is 54.4 µM (active).
On to `CC(C(O)c1ccc(O)cc1)N1CCC(Cc2ccccc2)CC1` (stereo not drawn), for which the Potency result in experiment [13], in experiment [1], in [2], in [4], in [20] and in experiment [5] was “inactive” throughout. Further, the Potency result in experiment [6], in experiment [7], in [8], in experiment [9], in experiment [10] and in experiment [14] was “inactive” each time. Besides, the Potency entry in experiment [15] and in experiment [11] was “inactive” each time. Further, the compound was classed as inactive in experiment [17] and in [19].
In the case of `Cc1cc(C2(c3cc(C)c(O)cc3C)OS(=O)(=O)c3ccccc32)c(C)cc1O`, the Potency entry in [13], in experiment [1], in experiment [2], in experiment [20], in experiment [6] and in [7] was “inactive” each time. For the same compound, the Potency result in [8] and in experiment [10] was “inactive” throughout. Besides, in [3], the call was inactive. Besides, the Potency in experiment [11] is 21.7 µM (active) and 24.3 µM (active); in experiment [12], 35.6 µM (active).
On to `CCC(=O)/C=C/C1C(C)=CCCC1(C)C` (stereo not drawn), for which the Potency result in experiment [13], in [1], in experiment [2], in experiment [4], in experiment [6] and in [7] was “inactive” each time. Moreover, the Potency result in [8], in [9], in experiment [10], in experiment [11] and in experiment [12] was “inactive” throughout. The outcome in experiment [3] was inactive.
`O=C(Nc1ccccc1SSc1ccccc1NC(=O)c1ccccc1)c1ccccc1`: the Potency was 12.4 µM (active) and 12.3 µM (active) in [13]; 24.3 µM (active) in experiment [20]; 8.68 µM (active) and 17.2 µM (active) in [5]; 19.6 µM (active) and 21.9 µM (active) in experiment [9]; 15.4 µM (active) in [14]; 43.5 µM (active) and 48.6 µM (active) in [11]. Besides, the Potency in [12] was 5.05 µM (active) and 2.52 µM (active). In addition, the Potency entry in experiment [2], in experiment [4], in experiment [6] and in experiment [10] was “inactive” throughout.
